These results are taken from article PMC5540273 (PLoS ONE, 2017).
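Also: KINOMEscan kinase panel screen.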

The subject of this assay is EGFR. The conditions noted are these: concentration: 1 μM, replicates: in singlicate; n = 1.
For `COCCOCCOc1cc2ncc3c4ccc(C#N)cc4[nH]c3c2cc1OC`, the “%Inh” value is 12%.
Regarding `Nc1n[nH]c2cnc(-c3ccccc3)cc12` [SB-642124], the “%Inh” value was determined as 38%.
As for `CN1CCN(CCCNc2nccc(-c3c(-c4ccc(F)cc4)nn4cc(C(F)(F)F)ccc34)n2)CC1` [GW621581], the figure is 23%; as for `Nc1ncnc2c1nc(-c1ccccc1)n2-c1ccccc1` [SKF-97293], 7%.
On to `Cl.NC(=O)c1cccc(Nc2nccc(Nc3ccc(Oc4c(Cl)cccc4Cl)c(Cl)c3)n2)c1` [GW659009], for which the “%Inh” value stood at 99.5%.
With `Cc1ccc(F)c(C(=O)Nc2cccc(-c3nn4ccccc4c3-c3ccnc(Nc4cccc(F)c4)n3)c2)c1F` [GSK361061] the figure was 99.1%; with `COc1cccc(-c2ccc3c(NC(=O)C4CC4)n[nH]c3n2)c1` [SB-710903], 20%; with `CC(=O)N1CCN(c2ccc(Nc3nccc(-c4sc(C(C)C)nc4-c4cccc(NS(=O)(=O)c5cccc(Cl)c5)c4)n3)cn2)CC1` [GSK1660437], 86%.
With `C[C@@H]1CC[C@@H](C(=O)Nc2ccccc2)CN1c1cc(-c2ccc3c(N)n[nH]c3c2)nc(N)n1` [GSK2286062] the figure was 43%; with `Clc1ccc(-c2nn3ncccc3c2-c2ccnc(Nc3ccc4c(c3)OCCO4)n2)cc1` [GW829116], 84%.
With `Cc1ccc(C(=O)N2CC[C@@H](O)C2)cc1-n1c(C)cc(OCc2ccc(F)cc2F)c(Br)c1=O` the figure was 0%; with `CC(=O)Nc1nc2cnc(Nc3cc(NC(=O)c4cccc(C5(C#N)CC5)c4Cl)ccc3C)nc2s1`, 0%.
As to `c1ccc(-c2cnc3nccnn23)cc1` [AH20685], the “%Inh” value was found to be 14%.
As for `CCn1c(-c2nonc2N)nc2c(C#CC(C)(C)O)nc(OC[C@H](N)c3ccccc3)cc21` [GSK943949], the figure is 12%; as for `Cl.Cl.NCC(C(=O)Nc1cc(Br)c(-c2ccnc3[nH]ccc23)s1)c1ccccc1` (centres unmarked) [GSK1269851], 27%.
Take `COc1cccc(C2=C(Nc3ccc(Cl)c(C(=O)O)c3)C(=O)NC2=O)c1` [SB-390769]: the “%Inh” value turned out to be 24%.
With `Cc1cccc(Nc2nc(N[C@H]3CCNC3)ncc2C(N)=O)c1.Cl` [GSK2197149] the figure was 50%.
